# Laboratory results: PubChem BioAssay
# Where “and” joins values, the source holds several entries; their conditions need not be identical. Equal entries are not always repeated. Results filed as inconclusive are left out. Calls of active or inactive are those of the source.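 Rule for the calls, unless noted: active = normalized viability below 100% at a tested concentration; inactive = the rest.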
# Key:
# [1] = tested on: Aerobactin synthetase IucA (Klebsiella pneumoniae); experiment: inhibition of K. pneumoniae IucA enzyme – biochemical, Tocris library, absorbance (AID 1345561; call rule not given here;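 note: 100% = enzyme without compound and 0% = no enzyme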); conditions: purified IucA enzyme assay, absorbance (OD) read-out; stronger effect = lower value;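 tested at 8 µM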
# [2] = viability loss in pontine glioma line – cell-based, SU-DIPG-XVII, MIPE5.0, CellTiter-Glo, qHTS, dose response (AID 1347060; cut-off not given, nearly all actives have AC50 up to about 26 µM;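 note: cells exposed to compound for 48 hours before viability readout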); conditions: CellTiter-Glo ATP luminescence
# [3] = viability loss in pontine glioma line – cell-based, SU-DIPG-XIII, MIPE5.0, CellTiter-Glo, qHTS, dose response (AID 1347064; cut-off not given, nearly all actives have AC50 up to about 23 µM;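 for AC50: cells exposed to compound for 48 hours before the viability read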); conditions: CellTiter-Glo ATP luminescence
# [4] = viability loss in pontine glioma line – cell-based, SU-DIPG-XXV, MIPE5.0, CellTiter-Glo, qHTS, dose response (AID 1347065; cut-off not given, nearly all actives have AC50 up to about 26 µM;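 note: cells exposed to compound for 48 hours before ATP readout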); conditions: CellTiter-Glo ATP luminescence
# [5] = growth inhibition of DIPG cells – cell-based, MIPE4.0 library, CellTiter-Glo luminescence, qHTS (AID 1347066; cut-off not given, nearly all actives have AC50 up to about 30 µM;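 note: cells exposed to compound for 48 hours before readout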); conditions: SU-DIPG-VI viability, CellTiter-Glo ATP luminescence
# [6] = JHH-DIPG-1 glioma cell viability, MIPE5.0 library, CellTiter-Glo luminescence, qHTS (AID 1347067; cut-off not given, nearly all actives have AC50 up to about 26 µM;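 note: cells exposed to compound for 48 hours before readout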); conditions: JHH-DIPG-1 glioma viability, CellTiter-Glo ATP luminescence
# [7] = viability loss with induced miR-34 in A549 – imaging, A549 dox-inducible miR-34, nuclei and caspase counts, primary screen (AID 1347080;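 active = compounds whose cell count with miR-34 switched on is under 0.7 times the count with it off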); conditions: A549 miR-34 inducible, Hoechst nuclei count, 48 h
# [8] = compounds altering HSF1 focus formation in cells – imaging, Selleck Cancer Library (AID 1347162; in the data active = plate-normalised HSF1 focus index below about 0.46); conditions: human cells, HSF1 nuclear foci imaging, at 10 µM; SSMD: measured here: HSF1 foci SSMD mean; cell count: measured here: cell number; plate-normalised HSF1 focus index: stronger effect = lower value
# [9] = galactose survival enhancers in mitochondrial complex I cybrids – cell-based, galactose medium, ATP luminescence, primary screen (AID 1645843;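 active = z-score of at least 1.8 in each of two replicates, scored against plate mean and spread of sample wells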;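 note: positive z means more ATP and so rescue of galactose-driven cybrid death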); conditions: complex I mutant cybrid cells, 72 h, stronger effect = higher value
# [10] = viability loss in pontine glioma line – cell-based, SU-DIPG-XIII, MIPE4.0, CellTiter-Glo, qHTS, dose response (AID 1347061; cut-off not given, nearly all actives have AC50 up to about 37 µM;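 note: cells exposed to compound for 48 hours before readout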); conditions: CellTiter-Glo ATP luminescence
# [11] = growth inhibition of DIPG cells – cell-based, MIPE5.0 library, qHTS (AID 1347068; cut-off not given, nearly all actives have IC50 up to about 30 µM;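 for IC50: cells exposed to compound for 48 hours before viability readout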); conditions: SU-DIPG-XXV viability
# [12] = P. berghei load reduction in hepatocytes – cell-based, HepG2, luciferase luminescence, HepG2 viability, primary screen (AID 624349; in the data active = parasite load remaining mostly below about 12%, no sharp cut-off; inactive = mostly above about 10%;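 note: 100% = mean of DMSO negative control wells on the same plate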); conditions: P. berghei liver stage in HepG2, luciferase luminescence, concentration not given here; parasite load remaining: stronger effect = lower value; viability: measured here: HepG2 viability without parasites
# [13] = viability loss in pontine glioma line – cell-based, JHH-DIPG-1, MIPE4.0, CellTiter-Glo, qHTS, dose response (AID 1347062; cut-off not given, nearly all actives have AC50 up to about 27 µM;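 for AC50: cells exposed to compound for two days before readout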); conditions: JHH-DIPG-1 viability, CellTiter-Glo ATP luminescence
# [14] = MELAS cybrid and Rieske KO viability enhancers – cell-based, MELAS cybrids, Rieske KO mouse fibroblasts, CellTiter-Glo, primary screen (AID 1508586;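 active = mean z-score across replicates of 1.96 or higher in either the MELAS or the Rieske mutant cell line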;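 note: z relative to plate mean and SD of compound and empty wells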); conditions: low glucose
# [15] = viability loss in pontine glioma line – cell-based, SU-DIPG-IV, MIPE4.0, CellTiter-Glo, qHTS, dose response (AID 1347063; cut-off not given, nearly all actives have AC50 up to about 30 µM;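 note: compound exposure lasted 48 hours before the viability readout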); conditions: CellTiter-Glo ATP luminescence
# [16] = drug combination growth inhibition, ovarian cancer – cell-based, oncology-focused library, rucaparib conditional, profiling panel (AID 1508598); conditions: patient-derived ovarian cancer cells, CellTiter-Glo viability, 144 h, stronger effect = lower value
# [17] = stronger effect = lower value, cell number ratio, induced over uninduced
# [18] = measured here: relative caspase fold change +Dox/-Dox
# [19] = measured here: total cells with miR-34 induction, stronger effect = lower value
# [20] = measured here: total cells without miR-34 induction
# [21] = MELAS cybrid survival, CellTiter-Glo 48 h, stronger effect = higher value
# [22] = Rieske KO mouse fibroblast survival, CellTiter-Glo 72 h
smiles,measurement,setting,value
COc1ccc(CCN(C)CCCOc2ccc(S(=O)(=O)c3c(C(C)C)c4ccccc4n3C)cc2)cc1OC,remaining activity,[1],115% (inactive)
same,AC50,[2],18.6 µM (active)
same,AC50,[3],23.5 µM (active)
same,AC50,[4],9.34 µM (active)
same,outcome,[5],inactive
same,AC50,[6],10.5 µM (active)
same,fold change,[7]; [17],1.02 (inactive)
same,fold change,[7]; [18],0.864
same,cell count,[7]; [19],222
same,cell count,[7]; [20],219
same,SSMD,[8],-4.23
same,cell count,[8],5740
same,plate-normalised HSF1 focus index,[8],0.749 (inactive)
same,z-score,[9],-1.04 (inactive)
Oc1cc(O)cc(/C=C/c2ccc(O)c(O)c2)c1,remaining activity,[1],112% (inactive)
same,outcome,[10],inactive
same,AC50,[3],20.9 µM (active)
same,AC50,[6],16.6 µM (active)
same,outcome,[11],inactive
same,fold change,[7]; [17],1.12 (inactive) and 0.813 (inactive) and 0.863 (inactive)
same,fold change,[7]; [18],0.772 and 1.12 and 0.797
same,cell count,[7]; [19],9320 and 2290 and 7210
same,cell count,[7]; [20],8350 and 2810
same,z-score,[9],-1.24 (inactive) and -0.7 (inactive)
O=C1c2ccccc2-c2n[nH]c3cccc1c23,parasite load remaining,[12],34% (inactive)
same,viability,[12],81%
same,remaining activity,[1],103% (inactive)
same,outcome,[10],inactive
same,outcome,[13],inactive
same,outcome,[5],inactive
same,z-score,[14]; [21],-0.446 (inactive)
same,z-score,[14]; [22],-0.381
same,z-score,[9],0.03 (inactive) and 0.085 (inactive)
Cc1ccc(NC(=O)c2cccc(N(C)C)c2)cc1NC(=O)c1ccc(O)cc1,remaining activity,[1],115% (inactive)
same,AC50,[10],0.662 µM (active)
same,AC50,[13],3.32 µM (active)
same,AC50,[15],0.935 µM (active)
same,outcome,[11],inactive
same,fold change,[7]; [17],1.11 (inactive) and 0.903 (inactive) and 0.921 (inactive)
same,fold change,[7]; [18],0.888 and 0.797 and 0.511
same,cell count,[7]; [19],2990 and 8110 and 7940
same,cell count,[7]; [20],2700 and 8980 and 8620
same,z-score,[14]; [21],-0.437 (inactive)
same,z-score,[14]; [22],0.706
same,z-score,[9],1.09 (inactive)
CC(C)(C)/[N+]([O-])=C/c1ccc(S(=O)(=O)O)cc1S(=O)(=O)O,remaining activity,[1],104% (inactive)
same,outcome,[10],inactive
same,outcome,[13],inactive
same,outcome,[15],inactive
same,outcome,[5],inactive
same,fold change,[7]; [17],1.35 (inactive)
same,fold change,[7]; [18],1.12
same,cell count,[7]; [19],7460
same,cell count,[7]; [20],5520
same,z-score,[9],2.67 (inactive)
C=CCc1cccc(/C=N/NC(=O)CN2CCN(Cc3ccccc3)CC2)c1O,remaining activity,[1],83.1% (inactive)
same,AC50,[5],16.6 µM (active)
same,fold change,[7]; [17],1.09 (inactive) and 0.918 (inactive) and 0.982 (inactive)
same,fold change,[7]; [18],0.357 and 1.59 and 1.69
same,cell count,[7]; [19],2970 and 4320 and 3830
same,cell count,[7]; [20],2740 and 4710 and 3900
same,SSMD,[8],3.11
same,cell count,[8],7490
same,plate-normalised HSF1 focus index,[8],1.19 (inactive)
same,z-score,[9],-1.15 (inactive) and -0.59 (inactive)
CCOC(=O)C(C)Oc1cccc2c(=O)n(CC(=O)Nc3ccc4c(c3)OCCO4)ccc12 (centres undefined),remaining activity,[1],96.6% (inactive)
same,outcome,[10],inactive
same,outcome,[13],inactive
same,outcome,[15],inactive
same,AC50,[3],20.9 µM (active)
same,outcome,[6],inactive
same,outcome,[11],inactive
same,fold change,[7]; [17],0.916 (inactive) and 0.854 (inactive)
same,fold change,[7]; [18],0.783 and 1.31
same,cell count,[7]; [19],8970 and 6830
same,cell count,[7]; [20],9800 and 8000
same,SSMD,[8],0.942
same,cell count,[8],6920
same,plate-normalised HSF1 focus index,[8],1.06 (inactive)
same,z-score,[9],0.675 (inactive) and 0.45 (inactive)
C[C@H](NC(=O)Cc1cc(F)cc(F)c1)C(=O)N[C@H](C(=O)OC(C)(C)C)c1ccccc1,remaining activity,[1],99.3% (inactive)
same,outcome,[10],inactive
same,outcome,[13],inactive
same,outcome,[3],inactive
same,outcome,[6],inactive
same,fold change,[7]; [17],0.918 (inactive)
same,fold change,[7]; [18],1.67
same,cell count,[7]; [19],8110
same,cell count,[7]; [20],8840
same,SSMD,[8],2.12
same,cell count,[8],6880
same,plate-normalised HSF1 focus index,[8],1.11 (inactive)
same,viability,"[16]; at 0.000305 µM, OCI-C5x cells, with rucaparib 10 µM, 100% = cells with rucaparib alone",103% (inactive)
same,viability,"[16]; at 0.000305 µM, OCI-C5x cells, without rucaparib",116% (inactive)
same,viability,"[16]; at 0.000305 µM, OCI-P5x cells, with rucaparib 20 µM, 100% = cells with rucaparib alone",110% (inactive)
same,viability,"[16]; at 0.000305 µM, OCI-P5x cells, without rucaparib",111% (inactive)
same,viability,"[16]; at 0.00122 µM, OCI-C5x cells, with rucaparib 10 µM, 100% = cells with rucaparib alone",103% (inactive)
same,viability,"[16]; at 0.00122 µM, OCI-C5x cells, without rucaparib",117% (inactive)
same,viability,"[16]; at 0.00122 µM, OCI-P5x cells, with rucaparib 20 µM, 100% = cells with rucaparib alone",109% (inactive)
same,viability,"[16]; at 0.00122 µM, OCI-P5x cells, without rucaparib",107% (inactive)
same,viability,"[16]; at 0.00488 µM, OCI-C5x cells, with rucaparib 10 µM, 100% = cells with rucaparib alone",108% (inactive)
same,viability,"[16]; at 0.00488 µM, OCI-C5x cells, without rucaparib",126% (inactive)
same,viability,"[16]; at 0.00488 µM, OCI-P5x cells, with rucaparib 20 µM, 100% = cells with rucaparib alone",106% (inactive)
same,viability,"[16]; at 0.00488 µM, OCI-P5x cells, without rucaparib",111% (inactive)
same,viability,"[16]; at 0.0195 µM, OCI-C5x cells, with rucaparib 10 µM, 100% = cells with rucaparib alone",103% (inactive)
same,viability,"[16]; at 0.0195 µM, OCI-C5x cells, without rucaparib",119% (inactive)
same,viability,"[16]; at 0.0195 µM, OCI-P5x cells, with rucaparib 20 µM, 100% = cells with rucaparib alone",110% (inactive)
same,viability,"[16]; at 0.0195 µM, OCI-P5x cells, without rucaparib",102% (inactive)
same,viability,"[16]; at 0.0781 µM, OCI-C5x cells, with rucaparib 10 µM, 100% = cells with rucaparib alone",115% (inactive)
same,viability,"[16]; at 0.0781 µM, OCI-C5x cells, without rucaparib",117% (inactive)
same,viability,"[16]; at 0.0781 µM, OCI-P5x cells, with rucaparib 20 µM, 100% = cells with rucaparib alone",107% (inactive)
same,viability,"[16]; at 0.0781 µM, OCI-P5x cells, without rucaparib",101% (inactive)
same,viability,"[16]; at 0.313 µM, OCI-C5x cells, with rucaparib 10 µM, 100% = cells with rucaparib alone",106% (inactive)
same,viability,"[16]; at 0.313 µM, OCI-C5x cells, without rucaparib",125% (inactive)
same,viability,"[16]; at 0.313 µM, OCI-P5x cells, with rucaparib 20 µM, 100% = cells with rucaparib alone",102% (inactive)
same,viability,"[16]; at 0.313 µM, OCI-P5x cells, without rucaparib",99% (active)
same,viability,"[16]; at 1.25 µM, OCI-C5x cells, with rucaparib 10 µM, 100% = cells with rucaparib alone",116% (inactive)
same,viability,"[16]; at 1.25 µM, OCI-C5x cells, without rucaparib",117% (inactive)
same,viability,"[16]; at 1.25 µM, OCI-P5x cells, with rucaparib 20 µM, 100% = cells with rucaparib alone",84.1% (active)
same,viability,"[16]; at 1.25 µM, OCI-P5x cells, without rucaparib",85.6% (active)
same,viability,"[16]; at 5 µM, OCI-C5x cells, with rucaparib 10 µM, 100% = cells with rucaparib alone",120% (inactive)
same,viability,"[16]; at 5 µM, OCI-C5x cells, without rucaparib",120% (inactive)
same,viability,"[16]; at 5 µM, OCI-P5x cells, with rucaparib 20 µM, 100% = cells with rucaparib alone",75.1% (active)
same,viability,"[16]; at 5 µM, OCI-P5x cells, without rucaparib",78.3% (active)
same,z-score,[9],0.56 (inactive)
CCCC[C@@H](C=O)NC(=O)[C@H](CC(C)C)NC(=O)OCc1ccccc1,remaining activity,[1],86.3% (inactive)
same,outcome,[4],inactive
same,outcome,[6],inactive
same,IC50,[11],16.6 µM (active)
same,fold change,[7]; [17],0.927 (inactive) and 0.862 (inactive)
same,fold change,[7]; [18],1.01 and 0.983
same,cell count,[7]; [19],6040 and 7590
same,cell count,[7]; [20],6520 and 8800
same,z-score,[9],2.31 (inactive)
